Measured values as given in PubChem BioAssay AID1159580 (chemical genetic matrix, 2015).
Several values for one entry are separate records, joined by “and”; a condition that tells them apart may be missing. Identical values can stand only once. The whole screen tested about 5,500 compounds, of which about 2,000 (36%) were called active. About 18% were inconclusive and are not listed. No stated cut-off is given here; in the data, active means normalized growth mostly below about 0.91 (no sharp cut-off); inconclusive means no clear call, values can overlap the other calls; inactive means mostly above about 0.92. Some of the results follow.

Assay: chemical genetic growth profiling, strain panel (AID 1159580);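 further: tested at 20 µM; growth read once vehicle control cultures reached saturation at 30 °C; 1 = growth at the plate median or of vehicle wells; lower values mean less growth of the strain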
Settings: S. cerevisiae deletion strains, growth OD

Measured: normalized growth

O=C(O)c1ccccc1OP(=O)(O)O
inactive: locus YAL021C, strain ccr4, active compounds read low 0.962 | locus YAL026C, strain drs2, active compounds read low 1.01 | locus YAL030W, strain snc1, active compounds read low 1 | locus YBL061C, strain skt5, active compounds read low 1.01 | locus YBR009C, strain hhf1, active compounds read low 1.03 | locus YBR021W, strain FUR4, active compounds read low 1.01 | locus YBR023C, strain chs3, active compounds read low 1.01 | locus YBR171W, strain sec66, active compounds read low 1.01 | locus YBR229C, strain ROT2, active compounds read low 1.01 | locus YBR231C, strain swc5, active compounds read low 1.02 | locus YBR279W, strain paf1, active compounds read low 1 | locus YCL011C, strain gbp2, active compounds read low 1.01 | locus YCL016C, strain dcc1, active compounds read low 1 | locus YCL029C, strain bik1, active compounds read low 0.994 | locus YCL061C, strain MRC1, active compounds read low 1 | locus YCL069W, strain vba3, active compounds read low 0.997 | locus YCR088W, strain abp1, active compounds read low 1.01 | locus YDL005C, strain med2, active compounds read low 1 | locus YDL035C, strain GPR1, active compounds read low 1.01 | locus YDL040C, strain nat1, active compounds read low 0.996 | locus YDL074C, strain BRE1, active compounds read low 1.02 | locus YDL101C, strain DUN1, active compounds read low 1.02 | locus YDL134C, strain PPH21, active compounds read low 1.02 | locus YDL185W, strain tfp1, active compounds read low 0.976 | locus YDL192W, strain arf1, active compounds read low 0.989 | locus YDR001C, strain nth1, active compounds read low 0.993 | locus YDR069C, strain doa4, active compounds read low 1.02 | locus YDR101C, strain arx1, active compounds read low 1.01 | locus YDR137W, strain rgp1, active compounds read low 0.987 | locus YDR150W, strain NUM1, active compounds read low 1.01 | locus YDR159W, strain sac3, active compounds read low 1.02 | locus YDR162C, strain NBP2, active compounds read low 1.02 | locus YDR195W, strain ref2 1.01 | locus YDR297W, strain sur2, active compounds read low 1 | locus YDR318W, strain mcm21, active compounds read low 0.992 | locus YDR334W, strain swr1, active compounds read low 1 | locus YDR335W, strain msn5, active compounds read low 1.01 | locus YDR388W, active compounds read low 0.987 | locus YDR392W, strain spt3, active compounds read low 0.979 | locus YDR502C, strain sam2, active compounds read low 0.994 | locus YEL003W, strain gim4, active compounds read low 1.01 | locus YEL037C, strain rad23, active compounds read low 0.997 | locus YEL061C, strain CIN8 (second series), active compounds read low 1.01 | locus YEL061C, strain CIN8, active compounds read low 1.01 | locus YER015W, strain faa2, active compounds read low 1.01 | locus YER016W, strain bim1, active compounds read low 1 | locus YER110C, active compounds read low 0.992 | locus YER111C, strain swi4, active compounds read low 1.01 | locus YER155C, strain BEM2 (second series), active compounds read low 1.05 | locus YER155C, strain BEM2, active compounds read low 1.01 | locus YER167W, strain BCK2, active compounds read low 1.01 | locus YFR010W, strain ubp6, active compounds read low 1.03 | locus YGL078C, strain dbp3, active compounds read low 0.997 | locus YGL086W, strain mad1, active compounds read low 0.996 | locus YGL167C, strain pmr1, active compounds read low 1.01 | locus YGL173C, strain kem1, active compounds read low 1.01 | locus YGL227W, strain vid30, active compounds read low 1.01 | locus YGL240W, strain doc1, active compounds read low 1.02 | locus YGL248W, strain PDE1, active compounds read low 1.02 | locus YGL253W, strain hxk2, active compounds read low 1.04 | locus YGR135W, strain pre9, active compounds read low 0.988 | locus YGR252W, strain gcn5, active compounds read low 0.97 | locus YHR013C, strain ard1, active compounds read low 0.997 | locus YHR027C, strain rpn1, active compounds read low 1 | locus YHR030C, strain SLT2, active compounds read low 1.01 and 0.96 | locus YHR079C, strain IRE1 (second series), active compounds read low 0.996 | locus YHR079C, strain IRE1, active compounds read low 0.95 | locus YHR094C, strain hxt1, active compounds read low 0.991 | locus YHR129C, strain ARP1, active compounds read low 1.01 | locus YHR142W, strain chs7, active compounds read low 0.958 | locus YHR200W, strain rpn10, active compounds read low 0.995 | locus YIL066C, strain RNR3, active compounds read low 1.02 | locus YIL073C, strain SPO22, active compounds read low 0.999 | locus YIL125W, strain kgd1, active compounds read low 0.987 | locus YIR030C, strain dcg1, active compounds read low 0.995 | locus YJL092W, strain hpr5, active compounds read low 1 | locus YJL095W, strain BCK1 (second series), active compounds read low 1 | locus YJL095W, strain BCK1, active compounds read low 1.03 and 0.973 | locus YJL115W, strain asf1, active compounds read low 0.99 | locus YJL129C, strain trk1, active compounds read low 1 | locus YJL134W, strain LCB3, active compounds read low 1 | locus YJL154C, strain vps35, active compounds read low 0.996 | locus YJL164C, strain tpk1, active compounds read low 0.981 | locus YJL166W, strain qcr8, active compounds read low 1.01 | locus YJL168C, strain set2, active compounds read low 0.986 | locus YJL187C, strain SWE1 (second series), active compounds read low 1.02 | locus YJL187C, strain SWE1, active compounds read low 0.997 | locus YJR043C, strain POL32, active compounds read low 1.01
